Test results reported in the supplement of paper PMC3334620.
The full ranking holds about 33,000 sequences; the median of “E-score (-0.5 to 0.5)” is about -0.04, and the highest 2% start at about 0.36. Many of the other results were omitted from the sample, so the highest values are more common in it than they were.

Target: T1, Hmlalpha2 (UniProt P0CY09)
T1 sequence: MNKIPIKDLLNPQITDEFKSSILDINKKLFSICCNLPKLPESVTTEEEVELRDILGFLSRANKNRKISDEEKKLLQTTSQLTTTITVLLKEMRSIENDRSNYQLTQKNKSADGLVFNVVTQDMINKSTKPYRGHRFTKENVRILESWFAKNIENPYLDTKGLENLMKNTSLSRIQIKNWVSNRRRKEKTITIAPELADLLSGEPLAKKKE
Test: PBM E-score (8-mer binding enrichment) (E-score (-0.5 to 0.5)); higher = stronger / more preferred TF binding
Settings: protein concentration: 200 nM; construct: GST-full length
Protocol: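 Universal 'all 10-mer' protein binding microarrays (Agilent AMADID 015681) probed with GST-tagged S. cerevisiae TFs (full-length or DBD) made by in vitro transcription/translation (PURExpress), about 100-200 nM. Bound TF was detected with fluorescent anti-GST. Each ungapped 8-mer (which stands for itself and its reverse complement) is scored by the PBM enrichment score (E-score), a modified Wilcoxon-Mann-Whitney statistic from -0.5 to +0.5, computed with the Universal PBM Analysis Suite. Scale: above 0.35 generally sequence-specific binding.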

| Sequence | PBM E-score |
| --- | --- |
| CACACAGA | 0.221 |
| CACACCGC | -0.0386 |
| CGTTACAC | 0.385 |
| CTCTGCCA | -0.219 |
| ATATTCTG | 0.00643 |
| CGGTCAGA | -0.199 |
| CCACGCTC | -0.335 |
| GAACTCTA | 0.123 |
| AGAGGTGA | -0.0117 |
| ACGCCGAG | -0.0454 |
| CGCGTATA | 0.372 |
| AGTAACTA | 0.213 |
| ACATGCTA | 0.379 |
| CTAACACC | 0.153 |
| GAAAATTC | -0.0326 |
| GGTTTAGA | -0.168 |
| TAACATCA | 0.338 |
| ACTTAACG | 0.14 |
| ACGTCCCT | 0.163 |
| AGCATGAG | 0.0355 |
| CACTACAA | 0.268 |
| TACATGTA | 0.479 |
| AAGCGTAT | 0.0488 |
| GGCGTTAA | 0.216 |
| CGATTACC | -0.0336 |

| Sequence | PBM E-score |
| --- | --- |
| GTATGTAA | 0.477 |
| ATTCTTAA | 0.148 |
| AACCCTGG | -0.204 |
| ACATGCAC | 0.36 |
| CCATTACA | 0.435 |
| TATTAAAA | 0.24 |
| ATCACGGA | -0.189 |
| CAAACCCG | -0.0693 |
| AATGTAAC | 0.296 |
| TCTTAAAA | -0.0174 |
| TGATTACA | 0.445 |
| AAAGATTC | 0.196 |
| TACACGAA | 0.456 |
| TCACCGAA | 0.0184 |
| AGGGTACG | 0.0138 |
| GGCAACAA | 0.0607 |
| AGCTTAAA | -0.0456 |
| GCTATCAA | -0.0322 |
| CTAGCAAG | -0.133 |
| CAACTAAA | 0.176 |
| CCTGTGAA | 0.0484 |
| TAGGTGGA | -0.0803 |
| AAATACAC | 0.431 |
| AATTACGG | -0.0144 |
| GAGGTCAA | -0.0488 |

| Sequence | PBM E-score |
| --- | --- |
| CATGGGGC | 0.0176 |
| ACACGTTG | 0.35 |
| GTTATCCA | 0.0731 |
| CACATGTG | 0.163 |
| CTTTACCA | 0.0599 |
| AATTACAA | 0.436 |
| ATACCTCA | -0.072 |
| CCTGTTAG | 0.0951 |
| CTGTGTTA | 0.398 |
| ATGTCGGA | 0.0661 |
| ACCACGAG | -0.135 |
| GAATTTGA | -0.109 |
| CTCTTCGC | -0.205 |
| AGTGTGTC | 0.174 |
| GACGGTGA | -0.192 |
| CCAACCTC | -0.128 |
| ACATACAT | 0.421 |
| ATGTACGA | 0.281 |
| GCGACTCA | -0.134 |
| GTTATACA | 0.4 |
| CACAACAC | 0.306 |
| ACACGTGG | 0.293 |
| ACATATTA | 0.389 |
| ACGTAAGT | 0.216 |
| AAGTAAAA | 0.121 |

| Sequence | PBM E-score |
| --- | --- |
| GAGTAGAC | -0.0398 |
| GGATTAGA | -0.216 |
| TACATGAA | 0.45 |
| ACGTAACG | 0.161 |
| AAACACCG | 0.196 |
| GCCAGGAC | -0.269 |
| CACAGATC | -0.0314 |
| AGACACGC | 0.147 |
| ATTGTACA | 0.403 |
| AATGATAT | 0.0696 |
| ACATGCGC | 0.308 |
| ACATATAT | 0.27 |
| ACCTCTTC | -0.0525 |
| AATTCTGC | -0.061 |
| CGACTTTA | 0.134 |
| AAACATCA | 0.278 |
| GTAACATA | 0.355 |
| CGCATAGC | -0.0965 |
| CCCACGAA | -0.102 |
| AGTGCTCG | -0.187 |
| ATACATCG | 0.299 |
| ACTCATAC | -0.00755 |
| CACGGTGA | 0.155 |
| GAAGGCCA | -0.38 |
| ACACGAAG | 0.358 |

| Sequence | PBM E-score |
| --- | --- |
| ATACACTC | 0.185 |
| TTTACAAA | 0.412 |
| CGTTGAAA | 0.0902 |
| CGATGATA | 0.0847 |
| AATACAAA | 0.363 |
| ATGTTGAG | 0.33 |
| AGACTAAA | -0.0357 |
| ACGTATTG | 0.292 |
| ATTCAACA | 0.352 |
| ATTAACCA | 0.0177 |
| CCCGCCAC | -0.152 |
| GATAAGAC | -0.0897 |
| CTACGTTA | 0.316 |
| GTATGCCA | -0.254 |
| CTAACAAG | 0.175 |
| ACATGGAT | 0.388 |
| CCTGTACA | 0.304 |
| ATGTTGTA | 0.406 |
| AATACAGG | 0.2 |
| CACATGCG | 0.141 |
| ACACCTAG | -0.163 |
| AGCCCTGA | -0.0785 |
| AGTACTAA | 0.173 |
| ATGTAACG | 0.362 |
| ACTTGGAA | -0.144 |

| Sequence | PBM E-score |
| --- | --- |
| ATTCACAA | 0.232 |
| GATTTAGA | -0.00065 |
| CATGTAGC | 0.344 |
| GAAATACA | 0.346 |
| CGTGTCAA | 0.438 |
| ATGCTAAG | 0.027 |
| CTTTGTAC | 0.2 |
| AATTACGT | 0.382 |
| CTTACACA | 0.408 |
| ACACGCGG | 0.324 |
| TCAAGTAA | 0.265 |
| AAATGTTA | 0.33 |
| CTATGAAG | -0.149 |
| GTTTACTA | 0.356 |
| GAATCTTA | -0.127 |
| CTGGGGGA | -0.422 |
| ACTGTGTA | 0.443 |
| CCGTGTTC | 0.328 |
| GTTTAATA | 0.218 |
| ACAAAGGG | -0.0246 |
| AATATTAT | 0.189 |
| AACGCGTA | 0.359 |
| CGCATGTC | 0.274 |
| GTGTCTCA | -0.0554 |
| TAAACATA | 0.416 |

| Sequence | PBM E-score |
| --- | --- |
| CGTAATAA | 0.378 |
| GATTACCA | 0.087 |
| ACGCAAAA | 0.145 |
| CCGATTAC | 0.216 |
| GAAGTCTC | -0.247 |
| GTACCCTA | -0.0877 |
| AAACATAC | 0.267 |
| GTTTAACA | 0.41 |
| GGTTGAAC | 0.081 |
| CACTGCGA | -0.0249 |
| ACACCCAT | -0.0488 |
| ATAACACC | 0.259 |
| AAGAACTG | -0.178 |
| ATTGTAAA | 0.374 |
| CGGGTAAA | 0.234 |
| CCGCGATC | -0.238 |
| AACAACAG | 0.108 |
| GTGTTGAA | 0.398 |
| CTACATGC | 0.429 |
| CGTAATAG | 0.246 |
| GTACGACA | 0.196 |
| AAGAGCGA | -0.2 |
